# High-throughput results as filed in PubChem BioAssay.
# Pf Dd2 growth – inhibitors of Plasmodium falciparum Dd2 growth; P. falciparum Dd2 growth, SYBR Green, 72 h; Potency, µM (titrated, usually from 28.9 µM), hits mostly inhibitors; 120,000 compounds, 4.3% hits; AID 1347417; active means well fitted inhibition curve with a large enough effect; further: nearly all actives have a fitted effect of over 65% in size
#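 Infected erythrocytes (Dd2, 0.3% parasitemia, 2.5% hematocrit final) are added to compound in RPMI-1640/Albumax II medium, grown 72 h at 37C in low oxygen, then lysed with saponin/Triton-X containing SYBR Green and read by fluorescence.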
# Hits are given with their value; - = inactive; [ ] = dose if it differs, or a comment. The sample as a whole holds a higher share of hits than the screen did.
SMILES,Pf Dd2 growth
CN(C)C(=O)N1CCCC(c2nc(-c3ccccc3)no2)CCNC(=O)CC1 (stereo not drawn),-
CCCc1cc(C(=O)N[C@@H]2COCC[C@H]2Oc2ccc(C(=O)O)cc2)n[nH]1,-
c1ccc(OCCn2c(COc3ccccc3)nc3ccccc32)cc1,-
COc1ccc(Nc2ncnc3onc(-c4ccc(Cl)cc4)c23)cc1Cl,-
CCCn1c2ccccc2c2cnn(CC(=O)N3CCN(c4ccccc4F)CC3)c(=O)c21,-
Cc1ccc(CN2C(=O)[C@@H]3C[C@@H](O)CN3C3(CN(CC4CC4)C3)C2=O)o1,-
CC(=O)Nc1nonc1-c1nnc(SCC(=O)N(C)c2ccccc2)n1C,-[0.594 µM]
COc1ccc(O[C@H]2COCCN(S(=O)(=O)c3ccc(Cl)cc3)C2)cc1,-
CCOCCCNC(=O)C(c1ccc(OC)cc1)N(Cc1cccs1)C(=O)c1ccccc1O (stereo not drawn),-
O=C1c2cnc(-c3cccc(CO)c3)nc2OCCN1c1cccc(C(F)(F)F)c1,14µM
CCc1ccc(Cn2nnc3c(=O)[nH]c(C4CCCN(C(=O)c5cccc(Cl)c5)C4)nc32)cc1 (stereo not drawn),-
O=C(C[C@H]1NC(=O)c2ccccc2NC1=O)NCCn1c(=O)c(=O)[nH]c2ccccc21,-
CCc1nnc2n1N(C(C)=O)C(c1ccc(C(C)(C)C)cc1)=C(C(C)=O)S2,3.2µM
O=C1CCN(S(=O)(=O)c2ccccc2)CCCN(C(=O)Cc2cccnc2)CCN1,-
Cc1ccc(NC(=O)C(C)Sc2nc(=O)cc(N)n2-c2ccccc2)cc1 (stereo not drawn),-
Cc1cccc(N2CCN(c3nc4ccccc4c4nc(-c5ccccc5)nn34)CC2)c1C,-
Cc1cccc(C(=O)N2CCCCCNC(=O)[C@H]3C[C@H](C(=O)N4CCc5ccccc5C4)C[C@H]32)c1,8.91µM
Cc1cccc(NC(=O)Cn2cccc2-c2nc(-c3ccc(F)cc3)no2)c1C,-
CCn1c(-c2ccc(S(=O)(=O)N3CCOCC3)cc2)csc1=Nc1ccc(C)c(Cl)c1,-
CCOC(=O)c1ccc(Nc2c(-c3ccc(O)c(OC)c3)nc3nc[nH]n23)cc1,-[0.594 µM]
COCCN1C(=O)c2ccccc2C(C(=O)Nc2nnc(C3CC3)s2)C12CCCCC2 (stereo not drawn),7.9µM
Cc1oc2ncn(C)c(=O)c2c1C(=O)N(Cc1ccccc1)C(C)C,-
Cc1nn(-c2ccc(F)cc2)c(Oc2cccc(F)c2)c1CCC(=O)N1CCSCC1,7.9µM
COc1cc(C2CC(=O)N(Cc3cccc(F)c3)c3ccccc3S2)cc(OC)c1OC (stereo not drawn),4.5µM
CC1(C)C(=O)N(Cc2ccccc2)[C@H]2CN(Cc3ccccc3)C[C@H]2[S+]1(=O)[O-],-
SMILES,Pf Dd2 growth
c1ccc(-c2nc(-c3ccncc3)no2)c(OC2CCNC2)c1 (stereo not drawn),13µM
CN(C)[C@@H]1CN(C(=O)Cc2ccccc2)C[C@H]1CO,-
CCCCc1cc(C[C@@H]2C[C@H](NC(=O)NC(C)C)C2(C)C)no1,-
O=C(Cn1cccc1-c1nc(-c2ccccc2)no1)N1CCN(c2ccccc2F)CC1,7.94µM
O=C1NCN(Cc2ccc(Cl)cc2)C12CCN(Cc1cccc3ccccc13)CC2,-
COCC(=O)N1CCCC(C(=O)NCc2ccc3nsnc3c2)C1 (stereo not drawn),-
CCOc1ccc(-c2nnc(SCC(=O)c3ccc(F)cc3)n2-c2ccccc2)cc1,-
CNC(=O)c1c(NC(=O)/C=C/c2ccccc2)sc2c1CCC2,-
CCCCOC(=O)c1ccc(NC2=NS(=O)(=O)c3ccccc32)cc1,-
O=C(CN1C(=O)CC(c2ccccc2)=Nc2ccccc21)Nc1ccc(Br)cc1,10µM
O=c1oc2c3c(ccc2c2ccccc12)OCN(Cc1ccc(Cl)cc1)C3,10µM
CCOC(=O)c1c(NC(=O)c2ccc(OC)cc2)sc2c1CCCCC2,-
Cc1ccc(CNC(=O)N2CCC(N3CC4CC(C3)[C@H]3CCCC(=O)N3C4)CC2)cc1 (stereo partly drawn),-
Cc1ccccc1-c1nccn2c(C3CN(Cc4ccc(O)cc4)C3)ncc12,11µM
O=C(Cc1cccs1)NC1CC(c2cc(N3CCC(O)C3)ncn2)C1 (stereo not drawn),-
O=C(O)C[C@@H]1CCN(Cc2ccccc2O)C[C@@H]1CCN1C[C@@H]2C[C@H](C1)c1cccc(=O)n1C2,-
Cc1ccc(-n2cnnn2)cc1S(N)(=O)=O,-
CCn1cc(S(=O)(=O)N2CCC(Cc3ncc(C)n3Cc3ccc(F)cc3)CC2)cn1,-
COC[C@@H]1CN(C(=O)c2nccc3ccccc23)C[C@H]1c1ccccn1,-
Cc1cc(C(=O)Nc2cccc(C)c2C)c2c(C)nn(-c3cccc(F)c3)c2n1,-
COCc1cc(C[C@@H]2CC[C@H](O)[C@@H](CNC(=O)NC(C)C)O2)no1,-
CC(NC(=O)OCc1ccccc1)c1nc2cccnc2n1Cc1ccccc1 (stereo not drawn),-
CCc1cc(=O)n(CC(=O)Nc2ccccc2F)c(-c2ccccc2)n1,-
CCn1c(=O)n(CC)c2cc(N3CCCCC3)c(NC(=O)Nc3cc(Cl)ccc3OC)cc21,8.91µM
Cc1cc(CNC(=O)c2cccc(F)c2F)c2[nH]c(C)c(C)c2c1,10µM
SMILES,Pf Dd2 growth
CCc1ccc(NC(=O)C2CCCN(c3nnc(C)c4c(C)n(-c5ccccc5)nc34)C2)cc1 (stereo not drawn),-
CCOC(=O)c1sc(NC(=O)Cn2nc3c(cc2=O)CCCC3)nc1C,-
CCOc1ccc(C(=O)N2CCCN(c3cc(-c4ccc(Cl)cc4)[nH]n3)CC2)cc1OCC,5µM
CN(C)C(=O)c1cc(-c2ccc(Cl)cc2Cl)c2cnn(C)c2n1,-
Clc1ccc(-c2cnc([C@@H]3COCCN3Cc3cnc[nH]3)[nH]2)cc1,-
COC(=O)c1sc(N2C(=O)c3oc4ccc(C)cc4c(=O)c3C2c2ccc(OC)cc2)nc1C (stereo not drawn),-
CCCOc1ccc(C(=O)Nc2cccc(NC(=O)c3ccc(Cl)cc3Cl)c2)cc1,-
COCCN1C(=O)[C@@H]2C[C@@H](CN2Cc2ccccn2)Oc2ccccc21,10µM
Cc1ccccc1NC(=O)c1ccc2nc(Cc3ccccc3)oc2c1,-
Cc1ccc(Cn2cc(S(=O)(=O)c3ccc(Cl)cc3)c(=O)c3cc4c(cc32)OCO4)cc1,-
CCn1c2ccccc2c2cc(NC(=O)COc3cccc(C)c3)ccc21,-
CCCNc1ccc(-c2nc(-c3ccccn3)no2)cc1[N+](=O)[O-],-
COc1ccc(CCC(=O)NCc2nnc3c(-c4nc(C(C)C)no4)cccn23)cc1,-
O=C1NC2(Cc3ccccc31)CN(Cc1ccccn1)C2,-
O=C(Nc1ccc2c(c1)C(=O)N1CCC[C@H]1C(=O)N2)c1cc(-c2ccccn2)n[nH]1,-
CN(C)C(=O)c1c(NC(=O)c2ccccc2F)sc2c1CCCC2,-
CCc1ccc2oc(C(=O)Nc3cccc(C(F)(F)F)c3)cc(=O)c2c1,-
CCCc1nnc(NC(=O)C2CC(=O)N(c3n[nH]c4cc(Br)ccc34)C2)s1 (stereo not drawn),-
CSc1ncc(CN2CCC(n3nccc3NC(=O)Cc3ccccc3)CC2)cn1,-
COc1ccc(Cn2c(C(=O)O)c(CNCc3ccccc3F)c3ccc(OC)cc32)cc1,8.9µM
Cc1ccc(-c2noc(-c3nc(C4CC4)no3)n2)cc1,-
CC(C)C(=O)Nc1ccc(C2(C(=O)N3CCN(c4ccccc4)CC3)CCCCC2)cc1,7.94µM
